# PubChem BioAssay (NCATS)
# Results filed as inconclusive are left out. Where a call stands in place of a potency, no number is given. Activity calls are given as the source filed them. Calls come from the whole dose curve; as a rule, active = well fitted cell-killing curve with a large enough effect; inconclusive = small, poorly fitted or top-dose-only effect; inactive = flat fitted curve, though single readings scatter.
# Experiment: Quantitative highthroughput screen to assess conditional lethalithy of P12 Ichikawa cells grown in Human Plasma-Like Medium with dialyzed fetal bovine serum (HPLM+ds) (AID 1963879); note: nearly all actives have a fitted effect of over 35% in size
# Conditions: ATP luminescence, 48 h; Potency: viability; series mostly up to 45.8 µM
# Method in brief: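 Each medium arm—HPLM with 10% dialyzed FBS, or RPMI1640 with 5 mM glucose and 10% untreated or dialyzed FBS—was screened against an 11-point, 3-fold compound titration for 48 h at 37 °C, with CellTiter-Glo luminescence as endpoint.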
# Potency is the fitted concentration of half-maximal effect.
row,SMILES,Potency
1,CC(C)(C)c1cc(C(C)(C)C)c(NC(=O)c2c[nH]c3ccccc3c2=O)cc1O,inactive
2,NC(=O)NO,9.35 µM (active)
3,Nc1ccccc1NC(=O)c1ccc(CNC(=O)OCc2cccnc2)cc1,2.35 µM (active)
4,COc1cccc(OC)c1-c1cc(C(=O)NC2(C(=O)O)C3CC4CC(C3)CC2C4)nn1-c1ccnc2cc(Cl)ccc12 (stereo unspecified),inactive
5,Cc1cn(CCN2CCN(c3ccccc3-c3cc(C#N)cc(C(=O)NCCCN4CCCC4)c3)CC2)c2ccccc12,8.31 µM (active)
6,CCCCCN(CCC12CC3CC(CC(C3)C1)C2)C(=O)NCCCc1ccncc1,inactive
7,Nc1c2c(nc3ccccc13)CCCC2,inactive
8,NS(=O)(=O)c1cccc2c1C(=O)c1cccc(O)c1C2=O,26.4 µM (active)
9,O=C(N[C@@H](c1ccccc1)[C@@H]1CCCCN1)c1cccc(C(F)(F)F)c1Cl,inactive
10,O=S(=O)(O)CCS,3.72 µM (active)
11,CCn1c(C(=O)N(C2CC2)C2CC2)cc2c3c(ncn3C)c(Nc3cc(C)n(C)n3)nc21,inactive
